KB-3-1 cytotox = kills parental KB-3-1 adenocarcinoma cells; Potency, µM (series often up to 46.1 µM), usual class: cytotoxic; KB-3-1 viability, CellTiter-Glo ATP luminescence, 72 h; hit rate 1.4% among 400,000; note: % is set by controls: 0 for no effect and ±100 for the full control effect; nearly all actives have a fitted effect of over 60% in size
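Cytotoxicity in the drug-sensitive parental line KB-3-1 was scored as loss of CellTiter-Glo luminescence following 72 h incubation with compound. Values come from curve fitting of normalized concentration-response data.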
SW480 rerep = DNA re-replication induction in SW480 cells; SW480 DNA re-replication, Hoechst DNA content imaging, 48 h; Potency, µM (titrated, usually from 46.1 µM), inactives show at the highest dose re-replication activation, hits mostly activators; hit rate 1.8% among 340,000; AID 624297; note: % of control where 0% means no effect; nearly all actives have a fitted effect of over 55% in size
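DNA re-replication was detected as more nuclei of elevated Hoechst intensity after 48 hr exposure to compound (23 nL pinned per well of 250 cells).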
ELG1 DNA repair = inhibitors of ELG1-dependent DNA repair in HEK293T cells; HEK293T ELG1-luciferase reporter, luminescence, 16 h; DNA damage induced by 5-fluorouridine; Potency, µM (titrated, usually from 46.1 µM), for the others: top-dose activity change, negative = inhibition, actives largely listed as inhibitors; hit rate 2.3% among 330,000; note: % is set by controls: 0 for no effect and ±100 for the full control effect; nearly all actives have a fitted effect of over 55% in size
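5-Fluorouridine DNA damage + compound/DMSO, 2,000 cells/well, 16 h, 37 °C/5% CO2. ONE-Glo, 30 min RT, luminescence. Readout = decrease in reporter signal.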
KB-V1 cytotox = kills drug-selected multidrug resistant KB-V1 cells; hit rate 3.4% among 400,000; AID 1347076; KB-V1 MDR cells viability, CellTiter-Glo, 72 h; Potency, µM (titrated, usually from 46.1 µM), usual class: cytotoxic; note: % is set by controls: 0 for no effect and ±100 for the full control effect; nearly all actives have a fitted effect of over 60% in size
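Cytotoxicity via CellTiter-Glo luminescence after 72 h compound exposure at 37 degrees C. Cells: drug-selected KB-V1 line, DMEM phenol-red free plus 10% FBS. Compounds tested at multiple concentrations; normalized data fitted to concentration-effect curves.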
MCF10A rereplic = inducers of DNA re-replication in MCF 10A breast cells | MCF 10A DNA re-replication, Hoechst nuclear intensity, 48 h | Potency, µM (series often up to 46.1 µM), for the others: at the top dose activity, positive = re-replication, most hits filed as activators | hit rate 2.9% among 350,000; note: % of control where 0% means no effect; nearly all actives have a fitted effect of over 50% in size
* hit, by the source's call; i = inactive; u = inconclusive; x = not tested or not shown; [ ] = remark or other dose. An excerpt weighted towards active compounds, which were near 8.1% of everything screened. Calls come from the whole dose curve; as a rule, active = well fitted curve in the direction sought with a large enough effect; inconclusive = small, poorly fitted or top-dose-only effect, or another doubt; inactive = no such curve, though single readings can be large; an effect the other way counts as inactive or inconclusive. Potency is the fitted concentration of half-maximal effect.

SMILES	KB-3-1 cytotox	SW480 rerep	ELG1 DNA repair	KB-V1 cytotox	MCF10A rereplic
CCCOc1ccc2c(c1)C(=NN=C(N)N)c1cc(OCCC)ccc1-2	u	18µM*	u	u	u
C=CCn1c(O)c(C(CC)=NCCN2CCOCC2)c(=O)[nH]c1=O	i	2%	5%	i	329%[0.0737 µM]
COc1ccc(NC(=O)Cc2ccc(C)cc2)cc1S(=O)(=O)N1CCCCC1	i	-5%	u	u	-2%
CCOC(=O)c1c(C)[nH]c(C)c1C(=O)COC(=O)/C=C/c1cccc(F)c1	i	4%	-27%	i	-3%
COc1ccc2[nH]c3nc(SCC(=O)Nc4cccc(NC(C)=O)c4)nnc3c2c1	i	-35%	-3%	u	21µM*
COc1ccc2nc(/N=C\N(C)C)sc2c1	i	6%	u	i	2%
CC/C(=N\NC(=S)NC(C)C)c1ccc(OC)c(OC)c1	i	u	1%	u	10%
CN(Cc1ccc(OC(F)F)cc1)C(=O)C1CCN(S(=O)(=O)c2ccc3c(c2)OCCO3)CC1	i	-10%	7.3µM*	i	29%
Cc1ccc(NC(=O)CN(C)S(=O)(=O)c2cccs2)cc1F	u	1%	u	15µM*	5%
O=[N+]([O-])c1ccc2nc(SCc3ccccc3Cl)sc2c1	i	19%	14%	i	13µM*
CC1(C)CC(NC(=O)COc2ccc([N+](=O)[O-])cc2)CC(C)(C)N1	i	-6%	-8%	i	1%
C/C(=N\NC(=S)Nc1ccc(F)cc1)c1ccc2c(c1)OCCO2	u	u	9%	12µM*	5.8µM*
Cc1ccc(Cn2c(NS(=O)(=O)c3ccccc3)nc3ccccc32)cc1	i	1%	2%	i	11%
CCOC(=O)C1(Cc2cccc(F)c2)CCN(Cc2ccc(COC)o2)CC1	u	1%	23µM*	i	11%
COc1ccc(-c2n(Cc3ccccc3)c3ccccc3[n+]2Cc2ccccc2)cc1	7.3µM*	u	u	i	4%
COc1ccccc1N=CC1=C(O)CC(c2ccccc2)CC1=O (stereo not given)	i	-4%	-1%	i	u
CC(=O)Nc1cccc(NC(=O)Cn2cnc3c(oc4ccccc43)c2=O)c1	i	x	x	i	x
CCOC(=O)Cn1c(-c2cccnc2)nc(-c2ccccc2)c1-c1ccccc1	i	-9%	-22%	i	9%
Cc1ccc(-n2ncc(C(=O)Nc3cc(Cl)cc(Cl)c3)c2C2CCNCC2)cc1C	i	4.6µM*	u	i	u
CCOc1ccc(NC(=O)c2oc3ccccc3c2NC(=O)Cc2ccc(F)cc2)cc1	i	x	x	i	x
O=C(NCC1CCCN1S(=O)(=O)c1cccs1)C(=O)Nc1ccccc1 (stereo not given)	i	0%	25%	i	u
COc1cccc(NC(=O)c2cc(C(=O)Nc3cccc(OC)c3)n(C)n2)c1	u	1%[9.22 µM]	13µM*	u	15%
O=C(O)c1ccc(Oc2ccccc2)o1	i	-5%	7%	i	-2%
Cc1nc(NCCN2CCOCC2)c2oc3ccccc3c2n1	i	-14%	4%	i	-4%
COc1ccc(-c2c(-c3cc(OC)cc(OC)c3)n(C)c3ccc(-c4cnc(OC)nc4)cc23)cc1	i	12%	u	i	-3%
SMILES	KB-3-1 cytotox	SW480 rerep	ELG1 DNA repair	KB-V1 cytotox	MCF10A rereplic
COc1ccccc1NC(=O)CSc1nnc(CNC(=O)c2cccs2)o1	i	-19%	16%	u	0%
O=C(O)CSc1nc(-c2ccccc2)nc2c1oc1ccccc12	i	-5%	0%	i	0%
Cc1ccc(-c2nc3ncccn3c2Nc2ccccc2C)o1	i	3%	-12%	i	19%
CCOc1ccc(C(Nc2cccnc2)c2cc(Cl)c3cccnc3c2O)cc1 (stereo not given)	u	u	-21%	i	u
CCOC(=O)C(=C1Nc2ccccc2N1)n1c(-c2cccnc2)nc2ccccc21	u	x	x	21µM*	x
Cc1ccc(N(CC(=O)NC2CCCC2)C(=O)CCC(=O)Nc2nccs2)c(C)c1	i	-4%	2%	u	0%
CCOc1c(Br)cc(CNC2CCCCCCC2)cc1OC	u	u	-19%	u	10µM*
Cc1occc1C(=O)Nc1ccc(OCc2ccccc2)cc1	i	0%	1%	16µM*	16%
COc1ccccc1C(CNC(=O)CCNS(=O)(=O)c1ccc(Br)cc1)N1CCCC1 (stereo not given)	i	6.5µM*	x	i	-4%
Cc1[nH]nc2oc(=O)c(CCO)c(C)c12	i	16µM*	10%	i	u
CC1=NN(c2nc(-c3ccc(C)cc3)cs2)C(=O)C1N=Nc1ccccc1O (stereo not given)	i	0.73µM*	u	i	u
COc1ccc(NC(=O)/C=C/c2ccccc2)cn1	i	-1%	u	i	-2%
COC(=O)c1c(NC(=O)c2ccco2)sc2c1C(C(=O)OC)CC2 (stereo not given)	i	15%	u	18µM*	23%
Cc1ccccc1NC1=C/C(=N\S(=O)(=O)c2ccc(C(=O)O)cc2)c2ccccc2C1=O	u	u	12µM*	u	2.1µM*
O=C(Nc1nc2ccccc2n1CCN1CCOCC1)c1cn(-c2ccccc2)nc1-c1ccccc1	u	u	18µM*	u	u
CCCOC(=O)c1ccc2c(c1)C(=O)N(c1ccccc1)C2=O	i	16µM*	10%	i	u
C=CCc1cccc(/C=N/NC(=O)CCCNc2ccc(C)cc2)c1O	u	u	u	23µM*	u
COc1cccc2sc(Nc3nc4ccc(NC(C)=O)cc4s3)nc12	16µM*	u	u	i	3.3µM*
CCNc1nc(SCC(=O)Nc2ccc(Cl)c(Cl)c2)nc(N2CCOCC2)n1	u	4%	u	i	u
COc1ccc(/C(O)=C2/C(=O)C(=O)N(CCCN3CCOCC3)C2c2ccc(N(C)C)cc2)cc1 (stereo not given)	i	2%	-23%	i	2%
CCCc1cc(-c2nc(-c3ccc(Cl)cc3)cs2)ccn1	i	-5%	15%	16µM*	u
CN1C(=O)C(O)(CC(=O)c2ccc(F)cc2)c2cc(Br)ccc21 (stereo not given)	26µM*	u	4%	i	u
CC(=O)N1CCN(S(=O)(=O)c2ccc(C)cc2)C1C(C)C (stereo not given)	i	-13%	18%	i	-2%
CC(=NNC(N)=O)C1=C(O)C(C(C)C)NC1=O (stereo not given)	i	-4%	x	i	-6%

Assay outcomes deposited in PubChem BioAssay by National Center for Advancing Translational Sciences (NCATS).
